# In the library only some 9.3% were active in any assay of this set; here they are far more common.
# ELG1 genotoxic: inducers of genotoxicity in HEK293T ELG1-luciferase cells. Potency, µM (doses to about 46 µM), usual class: activators. 330,000 tested, 1.3% active. HEK293T ELG1-luciferase reporter, luminescence, 16 h; further: nearly all actives have a fitted effect of over 60% in size
#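 Luminescence read-out: rising ELG1-luciferase signal, reflecting elevated ELG1 protein under genetic stress, flags genotoxic compounds. Cells were treated for 16 hr at 37 °C before ONE-Glo detection.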
# SMN2 splice enh: increases expression of the SMN2 splice variant; HEK293 SMN2-luciferase splicing reporter, luminescence, 30-36 h; Potency, µM (top dose mostly 46.1 µM), most hits filed as activators; 210,000 tested, 2.8% active; AID 1458; further: nearly all actives have a fitted effect of over 55% in size
#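 qHTS luciferase splicing reporter: luminescence rises when SMN2 exon 7 is included in transfected HEK293 cells. Compound exposure lasted 30-36 h at 37C, with 4.5 mM final sodium butyrate as control, followed by a ONE-Glo read.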
# FLuc counter: counter-screen for miR-21 project: firefly luciferase inhibitors or activators | P08659 | purified FLuc, Km substrates, luminescence inhibition | Potency, µM (titrated, usually from 57.5 µM), most hits filed as inhibitors | 360,000 tested, 6.9% active | AID 588342; further: nearly all actives have a fitted effect of over 55% in size
# Target sequence (P08659 whole entry, looked up): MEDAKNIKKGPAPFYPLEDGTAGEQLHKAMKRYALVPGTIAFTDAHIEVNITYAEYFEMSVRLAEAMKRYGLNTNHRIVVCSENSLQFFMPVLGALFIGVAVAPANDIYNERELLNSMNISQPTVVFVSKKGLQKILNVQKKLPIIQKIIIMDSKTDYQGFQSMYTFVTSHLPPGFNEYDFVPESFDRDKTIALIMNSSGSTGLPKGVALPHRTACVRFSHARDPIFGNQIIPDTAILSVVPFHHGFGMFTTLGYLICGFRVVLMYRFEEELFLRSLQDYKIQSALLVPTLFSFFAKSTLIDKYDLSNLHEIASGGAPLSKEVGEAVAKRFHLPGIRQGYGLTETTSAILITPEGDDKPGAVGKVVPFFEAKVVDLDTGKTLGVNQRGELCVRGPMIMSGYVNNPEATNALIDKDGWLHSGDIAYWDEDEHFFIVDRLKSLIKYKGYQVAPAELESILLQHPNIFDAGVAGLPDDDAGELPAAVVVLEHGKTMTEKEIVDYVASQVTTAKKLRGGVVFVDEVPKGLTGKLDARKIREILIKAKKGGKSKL
#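 Purified P. pyralis luciferase, 10 nM final, with Km-level 10 uM D-luciferin and 10 uM ATP in 50 mM Tris acetate pH 7.5, 10 mM Mg acetate, 0.01% Tween-20, 0.05% BSA; 6-point qHTS titration about 60 µM downward; luminescence read.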
# NPC1 prom act: NPC1 promoter activation. Potency, µM (series often up to 9.22 µM), actives largely listed as activators. Huh7 NPC1 promoter luciferase reporter, 24 h. 320,000 tested, 2.4% active. AID 485313; further: nearly all actives have a fitted effect of over 60% in size
#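 Stable NPC1-promoter luciferase Huh7 line; cpd (DMSO) 24 h, 37 °C, 5% CO2; Amplite luciferase reagent 10 min RT; luminescence readout. qHTS format.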
# Rab9 prom act: Rab9 promoter activation. 320,000 tested, 2.8% active. Huh7 Rab9 promoter-luciferase reporter, luminescence, 24 h. Potency, µM (series often up to 9.22 µM), usual class: activators; further: nearly all actives have a fitted effect of over 60% in size
#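 Huh7 reporter line, Rab9 promoter upstream of luciferase. Compound exposure 24 h at 37 °C in reduced-serum medium with 10% FBS. Read-out: luminescence.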
# ELG1 DNA repair: blocks ELG1-dependent DNA repair in HEK293T cells; Potency, µM (top dose mostly 46.1 µM), usual class: inhibitors; HEK293T ELG1-luciferase reporter, luminescence, 16 h; DNA damage induced by 5-fluorouridine; 330,000 tested, 2.3% active; further: nearly all actives have a fitted effect of over 55% in size
#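 5-Fluorouridine DNA damage + compound/DMSO, 2,000 cells/well, 16 h, 37 °C/5% CO2. ONE-Glo, 30 min RT, luminescence. Readout = decrease in reporter signal.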
# Hits are given with their value; i = inactive; ? = inconclusive; nt = not tested or not shown; [ ] = dose if it differs, or a comment. The call rests on the fitted dose curve; in most records, active means well fitted curve in the direction sought with a large enough effect; inconclusive means small, poorly fitted or top-dose-only effect, or another doubt; inactive means no such curve, though single readings can be large; an effect the other way counts as inactive or inconclusive.
SMILES,ELG1 genotoxic,SMN2 splice enh,FLuc counter,NPC1 prom act,Rab9 prom act,ELG1 DNA repair
COc1ccc(-c2c(C)nc3c(-c4ccsc4)cnn3c2N)cc1,1.8µM,nt,0.6µM,0.32µM,0.25µM,?
CCN(C(=O)c1cc(S(=O)(=O)N2CCc3ccccc32)cn1C)c1cccc(C)c1,nt,nt,i,nt,nt,nt
O=C(Nc1nccs1)C1Cc2ccccc2CN1S(=O)(=O)c1ccc(F)cc1 (configuration not stated),?,11.2µM,23.9µM,?,?,?
c1ccc(-c2csc(N3CCOCC3)n2)cc1,6.3µM,11µM,15µM,?,?,?
CC(C)(C)c1nnc(NC(=S)Nc2ccccc2)s1,?,13µM,9.5µM,3.5µM,3.2µM,?
CCc1ccc(CNC(=O)c2cnc3sc(N4CCOCC4)nn3c2=O)cc1,nt,nt,i,nt,nt,nt
Cc1cccc2c(C(=O)N3CCN(c4ccccc4)CC3)cc(-c3ccncc3)nc12,?,nt,i,i,i,i
S=C(NCC1CCCO1)N1CCN(c2nc(-c3ccccc3)cs2)CC1 (configuration not stated),i,nt,?,i,i,23µM
Cc1cccc(OCC(=O)N/N=C\c2cn(C)c3ccccc23)c1,?,nt,i,i,i,5.8µM
Nc1nc(CSC(=S)N2CCOCC2)nc(Nc2ccccc2)n1,21µM,11µM,13µM,?,3.5µM,?
COc1ccc(C(=O)Nc2ccc(C(F)(F)F)n(C)c2=O)cc1,?,14µM,?,2.8µM,2.2µM,?
Cc1ccc2nc(Cl)c(C3CC(c4cccs4)=NN3C(=O)CCCC(=O)O)cc2c1 (configuration not stated),i,i,i,i,i,i
CSc1nc2ccc(NC(=O)c3ccc(=O)n(C)n3)cc2s1,i,i,16.9µM,i,?,?
COc1cccc(NC(=O)CN(C)C(=O)Cn2c(=O)oc3ccccc32)c1,i,nt,i,i,i,i
CC(NC(=O)C1CC1)c1ccc(-c2ccccc2)cc1 (configuration not stated),i,nt,i,i,i,i
CCOc1ccc(Cl)cc1CN1CCOCC1,i,i,i,i,i,i
COc1ccc(Nc2ncc3c(n2)CC(c2ccc(OC)cc2)CC3=O)cc1 (configuration not stated),i,i,i,i,i,13µM
COc1cc(/C=C(\C#N)C(=O)c2c[nH]c3ccccc23)cc(OC)c1O,i,i,15.1µM,i,i,i
Cc1ccc(C(=O)O/N=C(\N)Cc2cccs2)c(Cl)c1,2.06µM,nt,1.2µM,1.58µM,2µM,?
Cc1cccc(C(=O)NC2=NCCS2)c1,?,nt,8.49µM,1.26µM,0.708µM,?
CC(NC(=O)c1cc2ccccc2oc1=O)c1ccccc1 (configuration not stated),i,nt,?,i,i,i
Cn1c2ccccc2c(=O)c2cc(C#CC3=CCCCC3)ccc21,?,nt,6.7µM,?,?,?
O=C(Cc1ccccc1)Nc1ccc2oc(-c3ccncc3)nc2c1,i,i,i,i,i,i
COc1ccc(NC(=O)CSc2ncccc2C(=O)OC(C)C)cc1OC,i,i,?,i,i,?
COc1ccc(NC(=S)N(CCc2c(C)[nH]c3ccccc23)Cc2cccnc2)cc1,i,i,i,i,i,i
SMILES,ELG1 genotoxic,SMN2 splice enh,FLuc counter,NPC1 prom act,Rab9 prom act,ELG1 DNA repair
CC(OC(=O)c1ccncc1)C(=O)Nc1ccc([N+](=O)[O-])cc1Cl (configuration not stated),i,i,i,i,i,i
CC(C)c1ccc(-c2cc(C(=O)N3CCOCC3)c3cc(Br)ccc3n2)cc1,i,nt,9.5µM,i,i,?
CC1CN(C(=O)Nc2ccc(C(=O)NCCc3ccccc3)cc2)c2ccccc2S1 (configuration not stated),nt,14µM,i,nt,nt,nt
O=C(COc1ccc(Br)cc1CO)Nc1ccc(S(=O)(=O)N2CCCC2)cc1,i,nt,i,i,i,?
O=C(OCC(=O)N1CCOCC1)c1ccc(F)cc1Cl,i,nt,i,i,i,?
O=C(c1ccncc1)N1CCC2(CC1)CCN(c1ccncc1)CC2,nt,i,nt,nt,nt,nt
Cc1noc(C)c1C(=O)N1CCC2(CCCN(C(=O)Nc3ccccc3)C2)CC1,nt,i,nt,nt,nt,nt
Cc1cc(C(=O)N2CCCC(N3CCN(c4cccc(Cl)c4)CC3)C2)nc(C)n1 (configuration not stated),i,nt,i,i,i,i
COC(=O)c1nn(-c2ccc3c(c2)CCN3C(C)=O)cc1O,?,?,0.54µM,0.5µM,3.2µM,i
Cc1ccc(Nc2nnc(SCC(=O)NC3CC3)s2)cc1,i,nt,7.6µM,i,i,?
COc1cccc(CC(=O)Nc2nc3ccccc3[nH]2)c1,i,i,i,i,i[1.84 µM],i
Cc1ccc(NC(=O)c2sccc2C)nc1,2.9µM,nt,12µM,0.89µM,0.5µM,?
Cc1ccc(Nc2nnc(SCC(=O)NCCN3C(=O)CSC3=O)s2)cc1,i,?,8.5µM,i,i,?
Cc1cc(C)c2nc(N3CCC(C(=O)N4CCN(c5ncccn5)CC4)CC3)sc2c1,i,i,i,i,i,?
Cc1sc2ncnc(N3CCC(C(=O)Nc4nc(-c5cccs5)cs4)CC3)c2c1C,i,nt,11µM,i,i,i
COc1ccccc1Nc1nc2nonc2[nH]c1=O,i,nt,?,i,i,i
Cc1ccc(SCc2nc3ccccc3[nH]2)cc1,i,?,6µM,2.2µM,?,?
O=C(Nc1ccc(/C=C/c2nc3ccccc3o2)cc1)c1c(F)cccc1F,1.5µM,8.9µM,2.1µM,3.2µM,2µM,?
CC(C)C(C(=O)O)N1C(=O)/C(=C/c2cccn2C)SC1=S (configuration not stated),i,i,21.3µM,i,i,i
CCOC(=O)c1ccc(-c2nnc(-c3ccc(Cl)cc3Cl)o2)cc1,i,3.55µM,i,0.631µM,0.501µM,?
S=C(Nc1ccc2[nH]ccc2c1)NC1CCCCC1,i,nt,13.5µM,2.51µM,2.51µM,?
Clc1ccccc1-c1nc2nc3ccccc3nc2n1-c1ccc2c(c1)OCO2,i,i,i,i,i,14.6µM
Cc1cccc(N2CCN(C(=O)CCNS(=O)(=O)c3ccc4c(c3)CCC(=O)N4)CC2)c1C,i,i,i,i,i,11.2µM
CCOc1ccccc1C(=O)Nc1ccc(NC(=O)c2ccccc2)cc1,i,nt,i,i,i,i
O=C(/C=C/c1ccccc1Cl)NCc1ccccc1,i,i,?,i,i,?
C/C(=C\c1ccccc1)C(=O)NCCCn1ccnc1,i,i,i,i,i,i
COc1ccc(-c2noc(CCC(=O)N(C)c3cc(Cl)ccc3OC)n2)cc1,nt,i,i,nt,nt,nt
COC(=O)c1ccccc1NC(=O)Nc1ccc2c(c1)OCO2,?,i,?,i,i,?
Cc1sc(NC(=O)c2ccco2)c(C(c2ccc(F)cc2)N2CCN(C)CC2)c1C (configuration not stated),i,i,i,i,i,i
